Source: PubChem
GRK2 aptamer HTS – human GRK2 inhibition via aptamer displacement | bead flow cytometry, FAM-aptamer displacement from GRK2 | 0.59% of 330,000 active | inhibition of aptamer binding, % at 10 µM | P25098;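 active = inhibition of aptamer binding above 40%, roughly 3 SD of noise, on plates passing a quality check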;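 also: median bead fluorescence of bound FAM aptamer so fluorescent compounds give negative values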
Target sequence (P25098 whole entry, looked up): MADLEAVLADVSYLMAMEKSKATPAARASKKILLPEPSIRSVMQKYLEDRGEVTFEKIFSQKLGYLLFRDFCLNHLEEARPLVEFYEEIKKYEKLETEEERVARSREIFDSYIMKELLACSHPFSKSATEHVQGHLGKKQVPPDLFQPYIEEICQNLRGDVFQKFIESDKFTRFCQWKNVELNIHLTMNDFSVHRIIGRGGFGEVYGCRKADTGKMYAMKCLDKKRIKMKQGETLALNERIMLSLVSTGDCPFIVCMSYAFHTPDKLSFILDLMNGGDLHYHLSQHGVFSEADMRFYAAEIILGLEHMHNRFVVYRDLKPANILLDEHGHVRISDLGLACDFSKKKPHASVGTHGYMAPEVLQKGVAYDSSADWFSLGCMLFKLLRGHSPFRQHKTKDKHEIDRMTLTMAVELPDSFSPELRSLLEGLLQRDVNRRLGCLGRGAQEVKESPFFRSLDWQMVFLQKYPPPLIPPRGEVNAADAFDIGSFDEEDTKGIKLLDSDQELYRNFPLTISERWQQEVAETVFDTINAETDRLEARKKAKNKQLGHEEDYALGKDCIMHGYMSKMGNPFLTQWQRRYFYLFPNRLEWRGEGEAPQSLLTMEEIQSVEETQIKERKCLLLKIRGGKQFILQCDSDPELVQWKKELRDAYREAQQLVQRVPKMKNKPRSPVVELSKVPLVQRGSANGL
MEKK2 WT-MEK5 – raises or lowers MEK5 binding to wildtype human MEKK2 PB1 domain; Q9Y2U5; bead flow cytometry, Alexa488-MEK5 binding to MEKK2 WT; actives lie on both sides; binding response (% of control), % at 10 µM; 1.1% of 290,000 active; in the data active = binding response below about 67% or above about 130%
MEKK3 PB1 HTS – MEKK3-MEK5 PB1 interaction, increase or decrease. Q99759. AID 1529. binding response (% of control), % at 10 µM. bead-based flow cytometry, Alexa488-MEK5 binding to MEKK3; actives lie on both sides; 0 = blocked by unlabeled MEK5, 100 = vehicle. 1.4% of 290,000 active;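 active = binding response more than 3 SD above or below the average of its plate-row segment, actives on both sides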;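 also: Alexa488 bead fluorescence after subtracting the streptavidin-only scavenger bead signal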
MEKK2mut PB1 HTS – signal of MEK5 binding to mutant human MEKK2 PB1 domain; bead flow cytometry, Alexa488-MEK5 binding to MEKK2 mutant; percent response, % at 10 µM; 0.35% of 290,000 active; AID 1530; in the data active = percent response above about 24%, passing the limit was not always enough
GRK2 inh confirm – human GRK2 inhibition confirmation, cherry pick 1. shares compounds with GRK2 aptamer HTS. aptamer displacement, % at 10 µM. bead-bound GRK2, FAM-aptamer displacement, flow cytometry. 4% of 2,000 active. AID 504451;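 active = aptamer displacement above 40%, near three times the noise of non-fluorescent compounds, on plates passing quality checks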;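 also: negative values mostly reflect intrinsic compound fluorescence rather than true enhancement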
Aptamer quench SP – aptamer fluorescence quenching in GRK2 counter-screen; shares compounds with GRK2 aptamer HTS; Carboxyfluorescein RNA aptamer on beads, flow cytometry quenching; hits give low values; fluorescence response (% of DMSO), % at 10 µM; 2,000 tested, under 10 active;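 active = compounds that quench the bead-bound fluorescent RNA probe, cutting fluorescence to under half of the solvent control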;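 also: counterscreen run without GRK2 so only probe quenching by compound is measured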
GRK2 CP2 – confirmation of human GRK2 inhibitors binding RNA aptamer site; bead-bound GRK2, FAM-aptamer displacement, flow cytometry; shares compounds with GRK2 aptamer HTS; inhibition of aptamer binding, % at 10 µM; 360 tested, under 10 active; AID 504782;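 active = inhibition of aptamer binding above 40%, about triple the noise seen with nonglowing compounds, on plates passing quality control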;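 also: negative values mostly come from compounds that fluoresce themselves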
FAM quench SP – counter-screen for GRK2 binding hits: quenchers of fluorescent RNA aptamer | shares compounds with GRK2 aptamer HTS | carboxyfluorescein RNA aptamer beads, flow cytometry quenching; hits give low values | fluorescence response vs DMSO, % at 10 µM | 360 tested, under 10 active;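 active = response vs DMSO under 50%, meaning signal dropped by over half, treated as fluorescence quencher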;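 also: labelled aptamer on streptavidin beads without GRK2 as a quench counter-screen; 100% = bead fluorescence of DMSO wells and lower means quenching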
Active calls of the source: *; x = not tested or not shown. Only some compounds are listed: those with a hit (about 2.5% of all), similar ones and a draw of the others.

SMILES	GRK2 aptamer HTS	MEKK2 WT-MEK5	MEKK3 PB1 HTS	MEKK2mut PB1 HTS	GRK2 inh confirm	Aptamer quench SP	others
CSc1ccc(CN(C)C(=O)c2cc(Cl)c3c(c2)OCCO3)cc1	0.0	96.0	99.0	1.0	x	x
Cc1cc(NC(=O)CCCn2nc(C)c([N+](=O)[O-])c2C)no1	51.0*	98.0	104.0	-2.0	-0.3	97.9
COc1ccc(-c2noc(N3CCC(C(=O)Nc4ccc(OC)c(OC)c4)CC3)n2)cc1	83.0*	100.0	102.0	0.0	-0.5	99.9
CC1=C(/C=C/C(C)=C/C=C/C(C)=C/CO)C(C)(C)CCC1	86.0*	102.0	105.0	1.0	4.7	101.6
Cc1cc(C)n2nc(-c3cnn(C)c3C(F)(F)F)cc2n1	0.0	106.0	105.0	2.0	x	x
Cc1cccc(C)c1NC(=O)CN(C)CC(=O)c1c(N)n(Cc2ccccc2)c(=O)n(C)c1=O	0.0	x	x	x	-1.9	101.8
Cn1c(CCNC(=O)c2ccccc2)nc2cc(NC(=O)C3CCCCC3)ccc21	1.0	103.0	101.0	3.0	-8.4	99.4
CC(=O)c1ccc(NC(=O)N2CCCC(C(=O)c3ccc4c(c3)OCO4)C2)cc1 (stereo not drawn)	8.0	106.0	108.0	8.0	x	x
Cc1cccc(NC(=S)N2CCN(S(=O)(=O)c3ccc(F)cc3)CC2)c1	1.0	105.0	101.0	6.0	x	x
CCN1CCN(Cc2ccc(NC(=O)c3cc(NC(=O)c4ccc5n[nH]nc5c4)cc(OC)c3)cc2C(F)(F)F)CC1	0.0	118.0	113.0	13.0	x	x
COc1ccccc1S(=O)(=O)n1cc(Cc2ccccc2)c(N)n1	74.0*	97.0	99.0	5.0	-11.3	97.5
O=C(NCc1ccco1)C1(c2ccccc2)CCCC1	0.0	96.0	97.0	1.0	x	x
O=C(c1ccc(Cl)c(S(=O)(=O)N2CCc3ccccc3C2)c1)N1CCN(c2ccccc2)CC1	0.0	104.0	108.0	21.0	-0.1	102.2
COc1ccc(CN(C(=O)CNC(=O)c2ccco2)C(C(=O)NCC2CCCO2)c2ccccc2)cc1 (stereo not drawn)	0.0	97.0	101.0	-4.0	x	x
COc1cc(OC)c(OC)cc1/C=N/NC(=O)CSc1ccccc1F	90.0*	108.0	105.0	6.0	3.8	94.6
COc1ccccc1NC(=O)c1ccccc1-c1ccccc1C(=O)O	1.0	100.0	102.0	6.0	x	x
Nc1ccc(N2CCOCC2)c(S(=O)(=O)Nc2cc(Cl)ccc2Cl)c1	4.0	94.0	100.0	-6.0	x	x
O=C(O)c1ccc(OC(F)(F)C(F)C(F)(F)F)cc1 (stereo not drawn)	76.0*	106.0	111.0	4.0	2.9	98.5
O=C1CC(N(Cc2ccc3c(c2)OCO3)C(=O)Nc2ccc(F)cc2)C(=O)N1c1ccccc1 (stereo not drawn)	0.0	100.0	100.0	4.0	x	x
O=C1c2cccc3c([N+](=O)[O-])ccc(c23)C(=O)N1O	56.0*	97.0	92.0	-7.0	-5.5	97.3
CCOC(=O)C1CCN(CC(O)COc2ccc(C(C)(C)C)cc2)CC1 (stereo not drawn)	1.0	104.0	98.0	1.0	x	x
CS/C(=C(/C#N)S(=O)(=O)c1ccc(Cl)cc1)N1CCOCC1	0.0	91.0	88.0	-31.0	x	x
COc1cc(/C=N/NC(=O)C[n+]2ccccc2)cc(OC)c1OC	0.0	99.0	98.0	1.0	x	x
CC(=O)N1c2ccc(S(=O)(=O)NCCC(=O)NCCc3cccc(C)c3)cc2CC1C (stereo not drawn)	77.0*	106.0	104.0	3.0	-3.9	98.9
COc1ccc(Nc2cc(C)nc3ccc(OC)cc23)cc1	0.0	105.0	104.0	10.0	x	x
COc1ccccc1N1CCN(S(=O)(=O)c2ccccc2)CC1	0.0	96.0	94.0	-4.0	x	x
CS(=O)(=O)N1N=C(c2ccccc2)CC1c1cccs1 (stereo not drawn)	2.0	96.0	100.0	0.0	x	x
CCN(CC)CCn1c(OC)cc(=O)[nH]c1=O	69.0*	93.0	88.0	-10.0	-5.3	101.2
